From PubChem
ALOX12 inh = Primary qHTS assay for inhibitors of human arachidonate 12S-lipoxygenase (ALOX12): Round 2; 580,000 compounds, 1.1% hits; Polyunsaturated fatty acid lipoxygenase ALOX12 (Homo sapiens), P18054; purified 12hLO, xylenol orange hydroperoxide absorbance; Potency, µM (doses to about 108 µM), actives largely listed as inhibitors; AID 1671190, 2021
Target sequence (P18054 whole entry, looked up): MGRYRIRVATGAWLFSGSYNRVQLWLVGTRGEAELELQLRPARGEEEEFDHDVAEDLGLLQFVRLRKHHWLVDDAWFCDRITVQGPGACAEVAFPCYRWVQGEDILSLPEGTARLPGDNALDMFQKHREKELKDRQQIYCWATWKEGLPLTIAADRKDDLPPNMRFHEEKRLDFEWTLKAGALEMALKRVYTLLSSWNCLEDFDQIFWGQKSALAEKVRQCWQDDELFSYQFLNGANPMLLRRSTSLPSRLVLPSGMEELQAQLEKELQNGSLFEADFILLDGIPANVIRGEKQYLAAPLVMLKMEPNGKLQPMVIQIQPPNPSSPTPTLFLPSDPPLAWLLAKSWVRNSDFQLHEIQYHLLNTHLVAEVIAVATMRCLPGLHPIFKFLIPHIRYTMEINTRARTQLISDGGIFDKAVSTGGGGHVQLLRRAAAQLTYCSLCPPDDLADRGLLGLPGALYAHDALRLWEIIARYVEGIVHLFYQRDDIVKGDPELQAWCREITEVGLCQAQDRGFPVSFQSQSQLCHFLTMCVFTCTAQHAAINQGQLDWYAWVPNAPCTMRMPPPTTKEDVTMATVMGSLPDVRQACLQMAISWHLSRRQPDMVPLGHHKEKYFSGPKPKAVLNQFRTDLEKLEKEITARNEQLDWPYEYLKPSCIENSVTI
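Purified human 12hLO at 150 nM in 25 mM Hepes, 0.01% Triton X-100, pH 7.0, preincubated 15 min at room temperature with compound. Reaction started with 40 uM arachidonic acid, 30 min at room temperature. Hydroperoxide measured by Fe-xylenol orange, 573/405 nm absorbance ratio.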
DT40 TDP1 CPT = qHTS for Inhibitors of human tyrosyl-DNA phosphodiesterase 1 (TDP1): qHTS in cells in presence of CPT; chicken DT40 Tdp1-/-;hTDP1 cells + 20 nM CPT, ATP luminescence, 48 h; Potency, µM (highest dose often 46.2 µM), usual class: inhibitors; 420,000 compounds, 12% hits; note: nearly all actives have a fitted effect of over 55% in size
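Chicken DT40 Tdp1-/- cells stably complemented with human TDP1 were seeded at 400 cells/well in medium containing 20 nM camptothecin, exposed to pin-transferred compounds, and grown at 37 °C for at least 48 hr. Viability was read as ATP luminescence.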
HT1080 IDH1KD tx = qHTS for induction of synthetic lethality in tumor cells producing 2HG: qHTS for the HT-1080-IDH1KD cell line | HT-1080 IDH1 knockdown viability, ATP luminescence, 48 h | Potency, µM (top dose mostly 46.1 µM), actives largely listed as cytotoxic | 360,000 compounds, 2% hits | AID 686971, 2013
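Assay cells: HT-1080 with IDH1 knockdown, 750 per well, RPMI/5% FBS. Exposure: 48 h at 37 °C following 2 h pre-incubation. Read: CellTiter-Glo luminescence; fitted concentration-response, curve class assigned.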
HT1080NT lethal = qHTS for induction of synthetic lethality in tumor cells producing 2HG: qHTS for the HT-1080-NT fibrosarcoma cell line; HT-1080-NT fibrosarcoma viability, CellTiter-Glo ATP luminescence, 48 h; Potency, µM (doses to about 46.1 µM), most hits filed as cytotoxic; 360,000 compounds, 1.6% hits; AID 686970, 2013;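 note: NT is the 2HG producing partner of a matched IDH1 knockdown line; nearly all actives have a fitted effect of over 55% in size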
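HT-1080-NT fibrosarcoma cells (2HG-overproducing), 750 cells/well in RPMI with 5% FBS, dosed after 2 h and incubated 48 h at 37C. CellTiter-Glo luminescence normalized to DMSO and no-cell wells; concentration-response curves fitted and classed.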
IL1B secr inh = qHTS for Inhibitors of Inflammasome Signaling: IL-1-beta AlphaLISA Primary Screen | 360,000 compounds, 4.7% hits | THP-1 LPS/ATP IL-1B secretion, AlphaLISA, 16 h; hits give low values | activity change, % at 57.5 µM; in the data active = activity change below about -50%; inconclusive = mostly about -30% to -49%
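THP-1 cells pretreated 1 hr with compounds (up to 57.5 uM final), then stimulated with LPS (250 ng/mL final) plus ATP (1.25 mM final); secreted IL-1B measured by AlphaLISA after 16 hr, decreased signal indicating inhibition.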
TDP1 cell noCPT = qHTS for Inhibitors of human tyrosyl-DNA phosphodiesterase 1 (TDP1): qHTS in cells in absence of CPT; DT40 Tdp1-/- hTDP1 cells, no CPT, ATP luminescence, 48 h; Potency, µM (titrated, usually from 46.2 µM), hits mostly inhibitors; 420,000 compounds, 15% hits; AID 686978, 2013; note: nearly all actives have a fitted effect of over 55% in size
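Readout: luminescence from CellTiter-Glo after 30 min in the dark at RT. Cells: DT40 Tdp1-/- with stable hTDP1, 400/well. Exposure: compounds alone, ≥48 hr, 37 °C.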
Large screens that a line does not name were inactive. This is one part of a sample in which hits are shown more often than they occur. Unless noted, calls come from the whole dose curve; as a rule, active = well fitted curve in the direction sought with a large enough effect; inconclusive = small, poorly fitted or top-dose-only effect, or another doubt; inactive = no such curve, though single readings can be large; an effect the other way counts as inactive or inconclusive.

O=C(Nc1ccc(Nc2ccccc2)cc1)c1ccc(Cl)cc1Cl	DT40 TDP1 CPT 15µM, HT1080 IDH1KD tx inconclusive, IL1B secr inh inconclusive, TDP1 cell noCPT inconclusive
CS(=O)(=O)c1ccccc1-c1nc(-c2ccc(C(F)(F)F)cc2)no1	DT40 TDP1 CPT inconclusive, IL1B secr inh inconclusive, TDP1 cell noCPT 16µM
N#C/C(C(=O)Nc1ccc(Cl)cc1)=C(/S)Nc1ccccc1	ALOX12 inh 1.8µM, DT40 TDP1 CPT 15µM, HT1080 IDH1KD tx inconclusive, HT1080NT lethal inconclusive, IL1B secr inh inconclusive, TDP1 cell noCPT 12µM
CCOC(=O)c1cccc(NC(=O)N2CC=C(c3c[nH]c4ccccc34)CC2)c1	DT40 TDP1 CPT inconclusive, TDP1 cell noCPT 21µM (no result: HT1080 IDH1KD tx, HT1080NT lethal, IL1B secr inh)
CN1CCN(c2nc3c(c(=O)[nH]2)CCN(Cc2cccc(Br)c2)CC3)CC1	none (no result: DT40 TDP1 CPT, HT1080 IDH1KD tx, HT1080NT lethal, IL1B secr inh, TDP1 cell noCPT)
CCc1ccc(CN2CCC(C(=O)Nc3ccc(Oc4cccnc4)cc3)CC2)o1	none (no result: DT40 TDP1 CPT, HT1080 IDH1KD tx, HT1080NT lethal, IL1B secr inh, TDP1 cell noCPT)
COc1ccc(CN(C)Cc2nc(Cc3cccc(F)c3)no2)c2cccnc12	DT40 TDP1 CPT 11.6µM, TDP1 cell noCPT 2.91µM
O=C(NC(c1ccc(-c2ccccc2)cc1)c1cnccn1)C1CCN(CCN2C(=O)c3ccccc3C2=O)CC1 (stereo not drawn)	DT40 TDP1 CPT 23µM, TDP1 cell noCPT 23µM
Cc1noc(C)c1-c1cncnc1N(C)Cc1ccco1	none (no result: HT1080 IDH1KD tx, HT1080NT lethal, IL1B secr inh)
O=c1oc2cc(O)ccc2c2oc3cc(O)ccc3c12	DT40 TDP1 CPT inconclusive, TDP1 cell noCPT 23.1µM
COc1ccc(-c2nnc3sc(CCN4C(=O)c5ccccc5C4=O)nn23)cc1	TDP1 cell noCPT inconclusive
COC(=O)Cc1c(OC)ccc2cc(Br)ccc12	none (no result: DT40 TDP1 CPT, HT1080 IDH1KD tx, HT1080NT lethal, IL1B secr inh, TDP1 cell noCPT)
CCOc1ccc(Nc2nc(N)nc(CCl)n2)cc1	DT40 TDP1 CPT 2.1µM, HT1080 IDH1KD tx inconclusive, HT1080NT lethal 0.82µM, IL1B secr inh -96, TDP1 cell noCPT 5.8µM
CC(NC(=O)Cc1ccc(NC(=O)N2CCCCc3ccccc32)cc1)c1ccccc1 (stereo not drawn)	DT40 TDP1 CPT inconclusive, TDP1 cell noCPT inconclusive (no result: HT1080 IDH1KD tx, HT1080NT lethal, IL1B secr inh)
COc1cc(/C=C(/C#N)c2nc3ccccc3[nH]2)ccc1SC	none (no result: DT40 TDP1 CPT, HT1080 IDH1KD tx, HT1080NT lethal, IL1B secr inh, TDP1 cell noCPT)
CN(Cc1cn(-c2ccccc2)nn1)Cc1cc(-c2ccncc2)no1	none (no result: DT40 TDP1 CPT, HT1080 IDH1KD tx, HT1080NT lethal, IL1B secr inh, TDP1 cell noCPT)
Nc1ccc2c(c1)C(=O)c1cc(Cl)c(Cl)cc1-2	none
COc1ccc(CN2CCC(C(=O)Nc3ccc(Oc4cccnc4)cc3)CC2)cc1	DT40 TDP1 CPT inconclusive
CCN(CC)S(=O)(=O)c1ccc(NC(=O)c2ccc3c(=O)n4c(nc3c2)CCCCC4)cc1	DT40 TDP1 CPT 23µM, TDP1 cell noCPT 23µM (no result: HT1080 IDH1KD tx, HT1080NT lethal, IL1B secr inh)
C/C(=N\NC(=O)COc1ccc(C#N)cc1)c1ccccc1OC(F)F	TDP1 cell noCPT inconclusive
COc1ccc(Cl)cc1NC(=O)C(C)OC(=O)Cn1cc(C(F)(F)F)ccc1=O (stereo not drawn)	DT40 TDP1 CPT inconclusive
Cc1cc(C(=O)OCC(=O)Nc2cccc3ccccc23)c2ccccc2n1	none (no result: DT40 TDP1 CPT, HT1080 IDH1KD tx, HT1080NT lethal, IL1B secr inh, TDP1 cell noCPT)
CNC(=O)C1CCN(C(C)C(=O)c2c[nH]c3ccccc23)CC1 (stereo not drawn)	none (no result: DT40 TDP1 CPT, HT1080 IDH1KD tx, HT1080NT lethal, IL1B secr inh, TDP1 cell noCPT)
Cc1ccccc1Cn1cc(S(=O)(=O)CC(=O)Nc2nccs2)c2ccccc21	DT40 TDP1 CPT inconclusive, HT1080NT lethal inconclusive, IL1B secr inh -63.8, TDP1 cell noCPT inconclusive
CCN(C(=O)c1cc2cc(Br)ccc2oc1=O)C1CCCCC1	none (no result: DT40 TDP1 CPT, HT1080 IDH1KD tx, HT1080NT lethal, IL1B secr inh, TDP1 cell noCPT)
